# Shown are actives, neighbours in structure and some others; about 18% of the full set was active somewhere.
# TGFb SMAD3 inh – blocks TGF-b signaling; HepG2 CAGA-GFP TGF-b/SMAD3 reporter, GFP fluorescence, 18 h; TGF-beta stimulated, 500 pg/mL final; Potency, µM (series often up to 46.1 µM), for the others: at the highest dose activity, negative = inhibition, actives largely listed as inhibitors; 410,000 compounds, 1.2% hits; AID 588855; note: potency is the fitted concentration of half-maximal effect; % is set by controls: 0 for no effect and ±100 for the full control effect; nearly all actives have a fitted effect of over 65% in size
#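 Using HEPG2 CAGA-GFP reporter cells at 1000 cells/well, we pinned test compounds, stimulated with recombinant TGF-beta (500 pg/mL final) and measured total well GFP after 18 h.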
# TDP1 cell CPT – DT40-hTDP1 cell growth loss with CPT; chicken DT40 Tdp1-/-;hTDP1 cells + 20 nM CPT, ATP luminescence, 48 h; Potency, µM (titrated, usually from 46.2 µM), for the others: top-dose activity change, negative = growth inhibition, usual class: inhibitors; 420,000 compounds, 12% hits; AID 686979; note: potency is the fitted concentration of half-maximal effect; % is set by controls: 0 for no effect and ±100 for the full control effect; nearly all actives have a fitted effect of over 55% in size
#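 Chicken DT40 Tdp1-/- cells complemented with human TDP1, 400 cells/well, exposed to compounds plus 20 nM camptothecin for at least 48 h at 37 C; viability read as ATP content by CellTiter-Glo luminescence.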
# TDP1 block – TDP1 (human) enzyme inhibition | Q9NUW8 | recombinant TDP1, AlphaScreen DNA substrate cleavage | Potency, µM (highest dose often 130 µM), inactives show at the top dose activity change, negative = inhibition, most hits filed as inhibitors | 350,000 compounds, 0.28% hits; note: potency is the fitted concentration of half-maximal effect; % is set by controls: 0 for no effect and ±100 for the full control effect; nearly all actives have a fitted effect of over 40% in size
# Target sequence (Q9NUW8 whole entry, looked up): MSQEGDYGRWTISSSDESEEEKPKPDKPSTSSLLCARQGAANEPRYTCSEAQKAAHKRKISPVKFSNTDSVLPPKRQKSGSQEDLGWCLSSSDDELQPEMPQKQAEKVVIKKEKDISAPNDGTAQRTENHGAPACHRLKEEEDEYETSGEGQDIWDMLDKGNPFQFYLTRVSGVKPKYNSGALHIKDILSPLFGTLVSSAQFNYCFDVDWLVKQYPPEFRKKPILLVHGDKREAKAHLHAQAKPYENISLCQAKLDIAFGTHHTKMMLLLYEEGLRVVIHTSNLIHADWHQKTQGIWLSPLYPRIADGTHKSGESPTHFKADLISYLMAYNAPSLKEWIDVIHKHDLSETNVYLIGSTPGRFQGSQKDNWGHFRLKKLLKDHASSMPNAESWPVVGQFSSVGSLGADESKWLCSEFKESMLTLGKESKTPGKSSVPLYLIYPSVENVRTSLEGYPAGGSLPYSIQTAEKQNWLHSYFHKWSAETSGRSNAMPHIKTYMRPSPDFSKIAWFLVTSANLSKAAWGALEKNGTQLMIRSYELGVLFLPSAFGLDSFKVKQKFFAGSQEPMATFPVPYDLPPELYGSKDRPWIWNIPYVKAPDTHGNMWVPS
#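 Compounds were preincubated with Tdp1 (1 nM final) for 15 min at room temperature before substrate (15 nM final) started a 5 min reaction; beads (10 ug/ml final) were then added for 10 min before AlphaScreen detection.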
# HepG2 viability – kills HepG2 cells in TGF-b inhibitor counter-screen; 410,000 compounds, 0.76% hits; HepG2 CAGA-GFP viability, ATP luminescence, 18 h; AID 588856; Potency, µM (highest dose often 46.1 µM), without a hit: at the top dose activity change, negative = cytotoxicity, hits mostly cytotoxic; note: potency is the fitted concentration of half-maximal effect
#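 CellTiter-Glo luminescence gave cytotoxicity after 18 hours at 37 degrees C. The cells were HepG2 CAGA-GFP in 1% FBS DMEM, stimulated with 500 pg/mL TGF-beta after compound addition. %Activity was normalised to no-cell wells (complete cell-killing) and DMSO (no toxicity), and curves were fitted and classified.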
# TDP1 cell noCPT – qHTS for Inhibitors of human tyrosyl-DNA phosphodiesterase 1 (TDP1): qHTS in cells in absence of CPT; DT40 Tdp1-/- hTDP1 cells, no CPT, ATP luminescence, 48 h; Potency, µM (series often up to 46.2 µM), without a hit: at the highest dose activity change, negative = growth inhibition, actives largely listed as inhibitors; 420,000 compounds, 15% hits; note: potency is the fitted concentration of half-maximal effect; % is set by controls: 0 for no effect and ±100 for the full control effect; nearly all actives have a fitted effect of over 55% in size
#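 A cellular qHTS used chicken DT40 cells lacking endogenous Tdp1 but carrying stably transfected human TDP1. Compounds were applied without camptothecin, and cell growth kinetics were judged by ATP-dependent luminescence after ≥48 hr.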
# IL1B secr inh – inflammasome signaling inhibition, IL-1 beta readout. THP-1 LPS/ATP IL-1B secretion, AlphaLISA, 16 h; hits give low values. 360,000 compounds, 4.7% hits. activity change, % at 57.5 µM; in the data active = activity change below about -50%; inconclusive = mostly about -30% to -49%; note: % is set by controls: 0 for no effect and ±100 for the full control effect
#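 THP-1 cells pretreated 1 hr with compounds (up to 57.5 uM final), then stimulated with LPS (250 ng/mL final) plus ATP (1.25 mM final); secreted IL-1B measured by AlphaLISA after 16 hr, decreased signal indicating inhibition.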
# * = called active by the depositor; ? = inconclusive; . = no result given; [ ] = another dose, or the depositor's remark. Unless noted, calls come from the whole dose curve; as a rule, active = well fitted curve in the direction sought with a large enough effect; inconclusive = small, poorly fitted or top-dose-only effect, or another doubt; inactive = no such curve, though single readings can be large; an effect the other way counts as inactive or inconclusive.
SMILES,TGFb SMAD3 inh,TDP1 cell CPT,TDP1 block,HepG2 viability,TDP1 cell noCPT,IL1B secr inh
CCOc1nsc(OCC)n1,-12%,2%,7%,27%,0%,20
CCC(CC)C(=O)N(C)c1c(C)nc2c(OCc3cccc(OC)c3)cccn12,5%,?,.,-29%,21µM*,0
Cc1ccc(C(=O)/C=C/c2ccc3c(c2)OCCO3)c(O)c1,-27%,?,7%,-1%,?,-93*
O=C(NNC(=O)c1ccc(Br)cc1)c1ccncc1,-1%,1%,.,-1%,-7%,11
CC(=O)c1c(N2CCCCC2)nc(=S)n(-c2ccccc2)c1C,-7%,12µM*,-2%,4%,5.8µM*,-9
COc1ccc2c(c1OC)C(=O)OC2[C@H]1c2c(cc3c(c2OC)OCO3)CCN1C (some centres not stated),.,.,9%[21 µM],.,.,.
Cc1ccc(S(=O)(=O)N2C[C@H]3[C@H]4C(=O)N(c5ccccc5)C(=O)[C@H]4C[C@H](OC(=O)NCc4ccccc4)[C@@]3(O)C2)cc1,-1%,-16%,.,1%,-17%,17
CCCNc1nc(=S)n(-c2ccccc2)c(C)c1C(C)=O,-12%,-5%,-1%,8%,-6%,0
CCc1cc(OCCCCNCc2ccccc2)ccc1Cl,?,21µM*,-5%,-89%,18µM*,-102*
C[C@@H](CN(C)C)CN1c2ccccc2Sc2ccccc21,.,?,15%[21 µM],.,?,.
Nc1ccc(S(=O)(=O)O)cc1,.,.,15%,.,.,.
CCc1nnc(NC(=O)CCC(=O)N2CCN(Cc3ccc(C)cc3C)CC2)s1,-4%,?,6%,-20%,18µM*,33
COc1cccc(-c2nnc(-c3ccc(C)o3)o2)c1,5%,7%,-2%,-16%,-11%,-2
COc1cccc(N2CCN(S(=O)(=O)c3c(C)[nH]c(C)c3C(=O)N3CCCCC3)CC2)c1,-1%,-27%,4%,-4%,-51%,-14
CC1(C(=O)NCc2ccc(C(F)(F)F)cc2)CCN1Cc1c(F)cccc1F (configuration not stated),?,16µM*,.,-32%,?,4
COc1ccc2c(c1)c(CCNNC(=O)C(C)(C)C)c(C)n2C(=O)c1ccc(Cl)cc1,?,23µM*,.,-36%,16µM*,?
Cc1ccc(C(=O)N(C)CC(=O)Nc2ccc(Cl)c(C(F)(F)F)c2)cc1S(=O)(=O)N1CCCCC1,?,?,2%,-24%,23µM*,-23
Cc1cc(C(=O)CN2C(=O)NC(c3ccccc3)(c3ccccc3)C2=O)c(C)n1Cc1ccco1,-19%,?,6%,-13%,23µM*,-3
CCOC(=O)C1CCN(C(=O)c2cc(C)n(C(C)(C)C)n2)CC1,18%,-29%,.,1%,-3%,13
CC(NC(=O)C12CC3CC(C)(CC(C)(C3)C1)C2)c1ccncc1 (configuration not stated),-5%,0%,.,-19%,-12%,-5
Cc1cc(=O)[nH]c(N/N=C/c2ccccc2C(F)(F)F)n1,5%,-1%,4%,-1%,?,0
CNC(=S)Nc1cc(S(=O)(=O)Nc2cc(Cl)ccc2Cl)ccc1N1CCCC1,-17%,-24%,.,-18%,?,-10

# Source: PubChem (National Center for Advancing Translational Sciences (NCATS))
